Assay results: PubChem BioAssay (Tox21)
Unmarked numbers belong to inactive results. Results filed as inconclusive are left out. Entries that show only a call come without a potency. Active and inactive are the calls of the source. The call rests on the fitted dose curve; in most records, active means well fitted curve in the direction sought with a large enough effect in the repeat runs; inconclusive means weak or mixed curves; inactive means no such curve, though single readings can be large; an effect the other way counts as inactive or inconclusive.

Columns and labels:
[1] = Human pregnane X receptor (PXR) small molecule agonists, qHTS cell viability counter screen (AID 1346977); further: nearly all actives have a fitted effect of over 50% in size
Outline: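 PXR-Luc HepG2, 2,000 cells/well, 5% charcoal-stripped FBS; 5hr settle; cpd 24hr, 37C/5% CO2; CellTiter-Fluor at 23hr, read 1hr later (fluorescence).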

[2] = Caspase-3/7 induction in HepG2 cells by small molecules, qHTS assay (AID 1346978); further: nearly all actives have a fitted effect of over 15% in size
Outline: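 Caspase-3/7 induction was measured by Caspase-Glo 3/7 luminescence (30 min, room temperature) after a 17 hr compound exposure of wild-type HepG2 cells seeded at 2,000 per well and pre-incubated 5 hr.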

[3] = Caspase-3/7 induction in CHO-K1 cells by small molecules, qHTS cell viability counter screen (AID 1346979); further: nearly all actives have a fitted effect of over 35% in size; further: potency means the concentration at half of the fitted maximal effect
Outline: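 Cells (CHO-K1, wild type) are plated at 1,500 per well and incubated 5hr. Test compounds in DMSO are then pinned in, followed by 16hr at 37C and 5% CO2. Viability is read by CellTiter-Fluor fluorescence after 1hr.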

[4] = Caspase-3/7 induction in CHO-K1 cells by small molecules, qHTS assay (AID 1346980); further: nearly all actives have a fitted effect of over 15% in size
Outline: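 Luminescent Caspase-Glo 3/7 read (30min, room temperature) quantified apoptosis induction. Cells were wild-type CHO-K1, treated with compound for 17hr at 37 C and 5% CO2.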

[5] = target: Cytochrome P450 2D6 (Homo sapiens) (UniProt P10635); assay: Cytochrome P450 Family 2 Subfamily D Member 6 (CYP2D6) small molecule antagonists: luciferase reporter qHTS assay (AID 1671196); further: nearly all actives have a fitted effect of over 50% in size; further: potency means the concentration at half of the fitted maximal effect
Sequence of Cytochrome P450 2D6 (Homo sapiens) (P10635 whole entry, looked up): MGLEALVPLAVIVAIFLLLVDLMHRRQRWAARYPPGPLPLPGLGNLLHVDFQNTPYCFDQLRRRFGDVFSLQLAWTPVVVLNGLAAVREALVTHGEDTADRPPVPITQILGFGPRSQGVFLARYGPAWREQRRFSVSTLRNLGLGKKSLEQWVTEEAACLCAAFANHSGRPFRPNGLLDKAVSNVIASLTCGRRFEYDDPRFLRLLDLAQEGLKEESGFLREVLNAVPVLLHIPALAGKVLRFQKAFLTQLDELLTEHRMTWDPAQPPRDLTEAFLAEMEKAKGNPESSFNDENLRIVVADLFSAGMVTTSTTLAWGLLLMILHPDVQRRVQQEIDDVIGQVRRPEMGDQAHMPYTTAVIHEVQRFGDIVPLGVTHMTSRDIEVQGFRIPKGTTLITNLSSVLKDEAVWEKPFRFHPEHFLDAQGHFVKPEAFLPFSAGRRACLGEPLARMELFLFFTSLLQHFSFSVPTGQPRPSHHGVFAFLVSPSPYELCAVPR
Outline: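 Each well received CYP2D6 with its proluciferin substrate and chemical, sat 10 min, then got NADPH regeneration solution for 1 h at room temperature. Luminescence in RLU served as the activity measure.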

[6] = target: Cytochrome P450 2C9 (Homo sapiens) (UniProt P11712); assay: Cytochrome P450 Family 2 Subfamily C Member 9 (CYP2C9) small molecule antagonists: luciferase reporter qHTS assay (AID 1671198); further: nearly all actives have a fitted effect of over 50% in size; further: potency means the concentration at half of the fitted maximal effect
Sequence of Cytochrome P450 2C9 (Homo sapiens) (P11712 whole entry, looked up): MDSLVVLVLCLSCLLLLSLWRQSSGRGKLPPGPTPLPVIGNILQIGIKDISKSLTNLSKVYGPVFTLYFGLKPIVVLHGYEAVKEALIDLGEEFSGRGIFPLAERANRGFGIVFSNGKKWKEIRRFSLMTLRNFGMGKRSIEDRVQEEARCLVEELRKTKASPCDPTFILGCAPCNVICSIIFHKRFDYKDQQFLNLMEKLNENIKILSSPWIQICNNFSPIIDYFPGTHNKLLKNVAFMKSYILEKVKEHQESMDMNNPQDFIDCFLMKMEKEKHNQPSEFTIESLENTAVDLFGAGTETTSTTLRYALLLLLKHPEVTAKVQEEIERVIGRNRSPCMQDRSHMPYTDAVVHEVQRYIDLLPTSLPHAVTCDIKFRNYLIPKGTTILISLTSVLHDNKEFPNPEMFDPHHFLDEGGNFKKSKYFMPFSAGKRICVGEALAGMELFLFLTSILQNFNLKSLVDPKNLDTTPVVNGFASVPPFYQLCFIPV
Outline: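 Enzyme-substrate mix preincubated with compound 10 min at room temperature; reaction started with NADPH regeneration solution, 1 h 37C. Luminescent luciferin product read after 20 min detection reagent.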

[7] = target: Voltage-gated inwardly rectifying potassium channel KCNH2 (Homo sapiens) (UniProt Q12809); assay: Human Ether-a-go-go-Related Gene (hERG) channel small molecule antagonists: fluorescence cell-based qHTS assay (AID 1671200);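 further: hERG-expressing U2OS cells given a thallium stimulus after FluxOR II dye loading; series mostly up to about 77 µM; nearly all actives have a fitted effect of over 50% in size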
Sequence of Voltage-gated inwardly rectifying potassium channel KCNH2 (Homo sapiens) (Q12809 whole entry, looked up): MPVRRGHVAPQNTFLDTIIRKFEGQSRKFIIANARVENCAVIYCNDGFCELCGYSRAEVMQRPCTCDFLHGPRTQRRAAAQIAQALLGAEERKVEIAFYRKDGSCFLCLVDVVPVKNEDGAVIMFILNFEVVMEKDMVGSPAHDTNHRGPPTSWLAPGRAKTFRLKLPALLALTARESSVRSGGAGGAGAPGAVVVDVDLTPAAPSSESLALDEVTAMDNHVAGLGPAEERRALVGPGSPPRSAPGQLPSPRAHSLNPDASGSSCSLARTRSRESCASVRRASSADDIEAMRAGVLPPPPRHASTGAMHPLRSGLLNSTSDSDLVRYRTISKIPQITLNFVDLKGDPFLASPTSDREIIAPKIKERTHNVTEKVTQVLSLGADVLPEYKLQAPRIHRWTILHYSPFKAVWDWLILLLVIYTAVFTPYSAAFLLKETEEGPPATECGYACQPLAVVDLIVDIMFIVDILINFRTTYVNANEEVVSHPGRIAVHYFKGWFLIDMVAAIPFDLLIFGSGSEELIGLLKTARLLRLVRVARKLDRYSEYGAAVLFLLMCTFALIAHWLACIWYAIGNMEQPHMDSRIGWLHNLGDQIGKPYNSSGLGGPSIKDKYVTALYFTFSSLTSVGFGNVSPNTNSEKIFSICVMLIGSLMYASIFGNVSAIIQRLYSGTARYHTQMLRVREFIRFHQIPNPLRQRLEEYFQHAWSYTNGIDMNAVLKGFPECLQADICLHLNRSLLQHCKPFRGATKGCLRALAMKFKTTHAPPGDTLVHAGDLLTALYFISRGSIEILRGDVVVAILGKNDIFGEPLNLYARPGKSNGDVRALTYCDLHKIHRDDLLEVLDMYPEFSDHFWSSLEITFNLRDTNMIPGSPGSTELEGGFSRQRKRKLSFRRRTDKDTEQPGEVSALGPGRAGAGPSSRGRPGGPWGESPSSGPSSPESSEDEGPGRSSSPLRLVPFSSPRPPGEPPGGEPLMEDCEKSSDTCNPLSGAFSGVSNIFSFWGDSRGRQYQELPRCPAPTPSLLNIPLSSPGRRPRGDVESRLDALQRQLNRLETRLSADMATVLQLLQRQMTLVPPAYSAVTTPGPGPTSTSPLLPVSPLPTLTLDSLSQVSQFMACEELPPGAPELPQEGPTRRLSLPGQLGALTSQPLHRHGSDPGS
Outline: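 Channel function was assessed by thallium flux. Cells seeded the previous day and kept at 37 C took up FluxOR II dye over 1 h in the dark at room temperature, then sat another 10 min before stimulation.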

[8] = target: Cytochrome P450 3A4 (Homo sapiens) (UniProt P08684); assay: Cytochrome P450 Family 3 Subfamily A Member 4 (CYP3A4) small molecule antagonists: luciferase reporter qHTS assay (AID 1671201)
Sequence of Cytochrome P450 3A4 (Homo sapiens) (P08684 whole entry, looked up): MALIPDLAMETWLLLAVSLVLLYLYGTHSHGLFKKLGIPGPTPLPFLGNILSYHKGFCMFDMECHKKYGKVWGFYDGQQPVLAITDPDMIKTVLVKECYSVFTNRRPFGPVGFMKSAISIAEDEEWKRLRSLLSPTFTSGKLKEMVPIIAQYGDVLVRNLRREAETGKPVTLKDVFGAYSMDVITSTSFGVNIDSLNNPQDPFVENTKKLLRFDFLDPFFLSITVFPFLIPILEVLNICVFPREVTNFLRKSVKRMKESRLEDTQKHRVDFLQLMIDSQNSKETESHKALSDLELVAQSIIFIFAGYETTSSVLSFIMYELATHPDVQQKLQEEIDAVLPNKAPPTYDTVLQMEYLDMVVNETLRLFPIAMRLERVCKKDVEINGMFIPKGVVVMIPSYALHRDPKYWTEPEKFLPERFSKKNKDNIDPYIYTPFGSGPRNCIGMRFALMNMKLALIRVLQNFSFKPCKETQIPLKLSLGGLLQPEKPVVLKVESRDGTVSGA
Outline: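 Compounds in DMSO were pin-transferred onto CYP3A4 enzyme-substrate mix and held 10 min at room temperature. NADPH regenerating solution started the reaction for 1 h; luciferin detection reagent stopped it, and luminescence was read after 20 min.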

[9] = Caspase-3/7 induction in HepG2 cells by small molecules, qHTS cell viability counter screen (AID 1346981); further: nearly all actives have a fitted effect of over 30% in size; further: potency means the concentration at half of the fitted maximal effect
Outline: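 Viability determined by CellTiter-Fluor fluorescence in HepG2 wells also used for the luminescent Caspase-Glo 3/7 read. Compounds were present for 16 hr at 37 C, 5% CO2 before reagent addition.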

[10] = target: Cytochrome P450 2C19 (Homo sapiens) (UniProt P33261); assay: Cytochrome P450 Family 2 Subfamily C Member 19 (CYP2C19) small molecule antagonists: luciferase reporter qHTS assay (AID 1671197); further: nearly all actives have a fitted effect of over 65% in size; further: potency means the concentration at half of the fitted maximal effect
Sequence of Cytochrome P450 2C19 (Homo sapiens) (P33261 whole entry, looked up): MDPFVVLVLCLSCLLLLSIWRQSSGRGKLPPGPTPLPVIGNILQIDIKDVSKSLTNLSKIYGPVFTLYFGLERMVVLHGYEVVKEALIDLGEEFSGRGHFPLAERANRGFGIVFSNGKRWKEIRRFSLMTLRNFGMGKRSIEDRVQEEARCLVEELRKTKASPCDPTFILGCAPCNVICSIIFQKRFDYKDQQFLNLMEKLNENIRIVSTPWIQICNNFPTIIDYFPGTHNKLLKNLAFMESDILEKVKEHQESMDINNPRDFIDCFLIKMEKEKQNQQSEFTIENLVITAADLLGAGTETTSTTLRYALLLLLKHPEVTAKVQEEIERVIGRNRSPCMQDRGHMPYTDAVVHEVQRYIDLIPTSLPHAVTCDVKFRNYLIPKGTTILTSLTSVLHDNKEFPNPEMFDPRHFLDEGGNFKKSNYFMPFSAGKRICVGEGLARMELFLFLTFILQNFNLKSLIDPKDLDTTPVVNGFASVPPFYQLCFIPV
Outline: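 Light output is proportional to CYP2C19 activity: proluciferin substrate is converted to luciferin, then detected by a luciferin detection reagent that also stops the 1 h, 37C NADPH-driven reaction. Ketoconazole serves as positive control.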

[11] = target: Nuclear receptor subfamily 1 group I member 2 (Homo sapiens) (UniProt O75469); assay: Human pregnane X receptor (PXR) small molecule agonists, qHTS assay (AID 1346982); further: nearly all actives have a fitted effect of over 35% in size; further: potency means the concentration at half of the fitted maximal effect
Sequence of Nuclear receptor subfamily 1 group I member 2 (Homo sapiens) (O75469 whole entry, looked up): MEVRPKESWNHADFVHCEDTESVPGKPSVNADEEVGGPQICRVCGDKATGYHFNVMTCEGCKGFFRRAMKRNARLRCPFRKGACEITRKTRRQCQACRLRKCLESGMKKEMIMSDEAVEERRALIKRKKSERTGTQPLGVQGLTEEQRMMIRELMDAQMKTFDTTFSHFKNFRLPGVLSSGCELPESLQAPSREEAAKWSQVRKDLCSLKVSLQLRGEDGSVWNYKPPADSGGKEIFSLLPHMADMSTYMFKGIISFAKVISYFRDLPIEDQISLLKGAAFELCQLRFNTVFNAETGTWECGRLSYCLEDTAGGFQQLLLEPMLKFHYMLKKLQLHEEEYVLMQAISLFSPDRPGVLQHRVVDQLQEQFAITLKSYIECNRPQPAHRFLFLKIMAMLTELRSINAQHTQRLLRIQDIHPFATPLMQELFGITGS
Outline: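 Compound-induced hPXR transactivation of a CYP3A4 luciferase reporter was scored in HepG2 PXR-Luc cells over 24 hr at 37 C, 5% CO2, by luminescence.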

[12] = target: Cytochrome P450 1A2 (Homo sapiens) (UniProt P05177); assay: Cytochrome P450 Family 1 Subfamily A Member 2 (CYP1A2) small molecule antagonists: luciferase reporter qHTS assay (AID 1671199); further: nearly all actives have a fitted effect of over 50% in size; further: potency means the concentration at half of the fitted maximal effect
Sequence of Cytochrome P450 1A2 (Homo sapiens) (P05177 whole entry, looked up): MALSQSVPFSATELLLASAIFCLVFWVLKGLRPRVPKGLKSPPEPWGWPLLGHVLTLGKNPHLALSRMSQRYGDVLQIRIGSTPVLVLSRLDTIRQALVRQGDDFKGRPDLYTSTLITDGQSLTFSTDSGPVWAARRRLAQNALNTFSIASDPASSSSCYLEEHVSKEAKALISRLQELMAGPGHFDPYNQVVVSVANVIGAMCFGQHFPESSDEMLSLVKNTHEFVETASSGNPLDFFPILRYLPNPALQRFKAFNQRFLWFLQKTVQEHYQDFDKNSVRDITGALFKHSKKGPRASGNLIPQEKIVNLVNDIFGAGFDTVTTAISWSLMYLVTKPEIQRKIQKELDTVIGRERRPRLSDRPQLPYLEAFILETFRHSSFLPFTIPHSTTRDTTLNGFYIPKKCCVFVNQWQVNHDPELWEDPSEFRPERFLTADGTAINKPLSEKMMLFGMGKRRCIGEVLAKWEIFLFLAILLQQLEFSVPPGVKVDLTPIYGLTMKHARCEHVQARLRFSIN
Outline: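 Enzymatic CYP1A2 assay, human, luminescent: 10 min compound–enzyme–substrate preincubation, 1 h NADPH-dependent turnover, 20 min detection step, room temperature throughout. Reduced light indicates lower CYP1A2 activity.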

[13] = target: Nuclear receptor subfamily 1 group I member 2 (Rattus norvegicus) (UniProt Q9R1A7); assay: Rat pregnane X receptor (rPXR) activation by small molecules, qHTS assay (AID 1346983); settings: rPXR luciferase reporter cells, One-Glo luminescence, 24 h; active compounds read high; further: nearly all actives have a fitted effect of over 20% in size
Sequence of Nuclear receptor subfamily 1 group I member 2 (Rattus norvegicus) (Q9R1A7 whole entry, looked up): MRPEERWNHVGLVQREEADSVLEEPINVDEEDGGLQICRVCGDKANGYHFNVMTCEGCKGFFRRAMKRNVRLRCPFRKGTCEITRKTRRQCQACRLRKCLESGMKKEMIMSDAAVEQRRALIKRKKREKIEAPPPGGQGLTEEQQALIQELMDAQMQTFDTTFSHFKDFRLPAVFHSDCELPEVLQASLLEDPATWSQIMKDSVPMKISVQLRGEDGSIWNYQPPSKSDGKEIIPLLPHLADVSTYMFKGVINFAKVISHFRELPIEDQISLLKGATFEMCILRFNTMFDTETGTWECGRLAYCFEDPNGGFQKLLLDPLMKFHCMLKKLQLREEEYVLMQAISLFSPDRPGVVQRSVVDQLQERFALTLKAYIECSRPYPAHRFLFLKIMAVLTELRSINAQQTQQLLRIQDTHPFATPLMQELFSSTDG
Outline: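 Luminescent readout (One-Glo luciferase, 30 min room temperature) followed 24 hr compound treatment at 37 C of rPXR cells plated 2,000 per well and preincubated 5hr; qHTS format with compounds delivered in DMSO.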

[14] = target: Nuclear receptor subfamily 1 group I member 2 (Homo sapiens) (UniProt O75469); assay: CYP3A4 induction through human pregnane X receptor (PXR) by small molecules, qHTS assay (AID 1346984); further: nearly all actives have a fitted effect of over 40% in size
Outline: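 Readings come from a luciferase reporter: DPX-2 cells, which are HepG2 cotransfected with PXR and a CYP3A4-promoter construct, were exposed to test compounds for 24 h at 37C before One-Glo detection.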

[15] = target: Nuclear receptor subfamily 1 group I member 2 (Homo sapiens) (UniProt O75469); assay: Human pregnane X receptor (PXR) activation by small molecules, qHTS assay (AID 1346985); further: potency means the concentration at half of the fitted maximal effect; nearly all actives have a fitted effect of over 40% in size
Outline: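 DPX-2 cells (HepG2 co-transfected with a PXR response element and a CYP3A4-promoter luciferase construct) were seeded at 2,000 per well, rested 5 hr at 37C, then exposed to DMSO-dissolved compounds for 24 hr. Activation was read as luciferase luminescence.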

Row | Compound | Potency [1] | Potency [2] | Potency [3] | outcome [4] | Potency [5] | Potency [6] | Potency [7] | Potency [8] | Potency [9] | Potency [10] | Potency [11] | Potency [12] | max activation [13] | Potency [14] | Potency [15]
1 | Cc1ccc2c(c1)OCC(=O)CO2 | inactive | inactive | inactive | inactive | 35.6 µM (active) | inactive | inactive | inactive | – | – | – | – | – | – | –
2 | CCN(CC)CC(=O)Nc1c(C)cccc1C | inactive | inactive | – | inactive | – | – | – | – | inactive | – | – | – | – | – | –
3 | C=CC(OCC)OCC | inactive | inactive | inactive | inactive | inactive | inactive | inactive | inactive | – | inactive | – | – | – | – | –
4 | OCCCCC(O)CO (configuration not stated) | inactive | inactive | – | inactive | inactive | 67.2 µM (active) | inactive | inactive | inactive | inactive | inactive | inactive | – | – | –
5 | O=C1CC(c2ccc(Cl)cc2)CC(=O)N1 | inactive | inactive | – | inactive | inactive | – | inactive | inactive | inactive | inactive | inactive | 27.5 µM (active) | – | – | –
6 | CCCCCCCCC(=O)Cl | inactive | inactive | inactive | inactive | inactive | – | inactive | inactive | – | – | inactive | – | – | – | –
7 | O=C(OCC(O)CO)c1ccccc1Nc1ccnc2c(C(F)(F)F)cccc12 (configuration not stated) | inactive | inactive | – | inactive | 30.9 µM (active) | 9.77 µM (active) | inactive | – | inactive | 0.347 µM (active) | 26.6 µM (active) | – | – | – | –
8 | CC1COc2ccccc2N1 (configuration not stated) | inactive | inactive | – | inactive | inactive | – | inactive | inactive | inactive | 44.8 µM (active) | inactive | 31.7 µM (active) | – | – | –
9 | O=S(=O)(O)c1ccc2cc(O)c(S(=O)(=O)O)cc2c1 | inactive | inactive | inactive | inactive | – | inactive | inactive | inactive | – | inactive | inactive | – | – | – | –
10 | OCCC(F)(F)C(F)(F)C(F)(F)C(F)(F)C(F)(F)C(F)(F)C(F)(F)C(F)(F)F | inactive | inactive | inactive | inactive | inactive | inactive | inactive | – | – | inactive | – | – | – | – | –
11 | COc1ccc2c(c1OC)C(=O)O[C@@H]2[C@H]1c2c(cc3c(c2OC)OCO3)CCN1C | – | inactive | 13.3 µM (active) | inactive | 11 µM (active) | 0.871 µM (active) | inactive | – | 15 µM (active) | 1.38 µM (active) | 11.9 µM (active) | inactive | 8.04% | inactive | 22.4 µM (active)
12 | C[Si](C)(C)C | inactive | inactive | – | inactive | inactive | inactive | inactive | inactive | – | inactive | – | – | – | – | –
13 | COc1cc2c(cc1OC)[C@@H]1CC(=O)[C@@H](CC(C)C)CN1CC2 | inactive | – | inactive | inactive | 12.3 µM (active) | 11 µM (active) | inactive | – | inactive | 7.76 µM (active) | – | – | – | – | –
14 | CCCCNc1ccc(C(=O)OCCN(C)C)cc1 | inactive | inactive | – | inactive | – | – | inactive | – | inactive | – | – | – | -1.52% | – | –
15 | C#CC(C)N(C)C(=O)Nc1ccc(Cl)cc1 (configuration not stated) | inactive | inactive | – | inactive | – | 4.47 µM (active) | inactive | inactive | inactive | 8.93 µM (active) | – | 3.99 µM (active) | – | – | –
16 | COc1cc(N)ccc1C | inactive | inactive | – | inactive | 12.5 µM (active) | 6.26 µM (active) | inactive | – | inactive | 1.98 µM (active) | – | 4.98 µM (active) | – | – | –
17 | CC(=O)c1sc(C)nc1C | inactive | inactive | – | inactive | inactive | inactive | inactive | inactive | – | inactive | inactive | inactive | – | – | –
18 | CC(=O)OC(C)OC(=O)C(C)c1ccc(-c2ccccc2)c(F)c1 (configuration not stated) | inactive | inactive | – | inactive | – | – | inactive | inactive | inactive | 5.49 µM (active) | inactive | – | – | – | –
